# Assay results from ChEMBL document CHEMBL1961873, “Compounds: GSK PKIS; Assays: Nanosyn kinase panel” (2012).
# “And” between values parts separate entries of the source, which are not always exact repeats. Identical values can stand only once.
# Key:
# [1] = molecular target: Death-associated protein kinase 1 (Homo sapiens) (UniProt P53355); details: at 1 µM;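 further: each value is a mean inhibition figure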
# [2] = molecular target: T1, Serine/threonine-protein kinase DCLK2 (Homo sapiens) (UniProt Q8N568); details: at 0.1 µM
# T1 sequence (whole entry): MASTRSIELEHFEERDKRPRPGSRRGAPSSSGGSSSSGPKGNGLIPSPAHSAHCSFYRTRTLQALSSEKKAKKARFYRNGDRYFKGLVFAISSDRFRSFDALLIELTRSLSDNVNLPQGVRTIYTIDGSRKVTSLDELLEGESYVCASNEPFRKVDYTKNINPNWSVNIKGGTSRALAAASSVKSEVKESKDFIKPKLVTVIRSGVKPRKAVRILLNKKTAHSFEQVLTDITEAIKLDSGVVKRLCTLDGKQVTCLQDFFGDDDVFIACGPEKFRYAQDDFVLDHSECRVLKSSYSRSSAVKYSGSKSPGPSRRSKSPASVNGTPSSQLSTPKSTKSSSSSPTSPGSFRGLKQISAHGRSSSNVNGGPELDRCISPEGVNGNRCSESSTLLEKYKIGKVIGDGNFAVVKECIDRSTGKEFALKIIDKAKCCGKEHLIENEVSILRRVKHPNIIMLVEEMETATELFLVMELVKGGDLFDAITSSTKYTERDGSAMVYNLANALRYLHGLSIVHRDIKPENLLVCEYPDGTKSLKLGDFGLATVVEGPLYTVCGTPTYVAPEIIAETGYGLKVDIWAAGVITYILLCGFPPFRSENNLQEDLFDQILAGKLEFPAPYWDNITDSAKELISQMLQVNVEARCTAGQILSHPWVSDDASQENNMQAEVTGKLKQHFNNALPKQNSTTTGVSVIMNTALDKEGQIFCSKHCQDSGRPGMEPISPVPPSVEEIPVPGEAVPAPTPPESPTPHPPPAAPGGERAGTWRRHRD
# [3] = molecular target: T1, Serine/threonine-protein kinase DCLK2 (Homo sapiens); details: at 1 µM
# [4] = molecular target: MAP kinase-activated protein kinase 2 (Homo sapiens) (UniProt P49137); details: at 0.1 µM
# [5] = molecular target: MAP kinase-activated protein kinase 2 (Homo sapiens) (UniProt P49137); details: at 1 µM
# [6] = molecular target: MAP kinase-activated protein kinase 3 (Homo sapiens) (UniProt Q16644); details: at 0.1 µM
# [7] = molecular target: MAP kinase-activated protein kinase 3 (Homo sapiens) (UniProt Q16644); details: at 1 µM
# [8] = molecular target: Serine/threonine-protein kinase MARK1 (Homo sapiens) (UniProt Q9P0L2); details: at 0.1 µM
# [9] = molecular target: Serine/threonine-protein kinase MARK1 (Homo sapiens) (UniProt Q9P0L2); details: at 1 µM
# [10] = molecular target: MAP/microtubule affinity-regulating kinase 3 (Homo sapiens) (UniProt P27448); details: at 0.1 µM
# [11] = molecular target: MAP/microtubule affinity-regulating kinase 3 (Homo sapiens) (UniProt P27448); details: at 1 µM
# [12] = molecular target: T2, MAP/microtubule affinity-regulating kinase 4 (Homo sapiens) (UniProt Q96L34); details: at 0.1 µM
# T2 sequence (whole entry): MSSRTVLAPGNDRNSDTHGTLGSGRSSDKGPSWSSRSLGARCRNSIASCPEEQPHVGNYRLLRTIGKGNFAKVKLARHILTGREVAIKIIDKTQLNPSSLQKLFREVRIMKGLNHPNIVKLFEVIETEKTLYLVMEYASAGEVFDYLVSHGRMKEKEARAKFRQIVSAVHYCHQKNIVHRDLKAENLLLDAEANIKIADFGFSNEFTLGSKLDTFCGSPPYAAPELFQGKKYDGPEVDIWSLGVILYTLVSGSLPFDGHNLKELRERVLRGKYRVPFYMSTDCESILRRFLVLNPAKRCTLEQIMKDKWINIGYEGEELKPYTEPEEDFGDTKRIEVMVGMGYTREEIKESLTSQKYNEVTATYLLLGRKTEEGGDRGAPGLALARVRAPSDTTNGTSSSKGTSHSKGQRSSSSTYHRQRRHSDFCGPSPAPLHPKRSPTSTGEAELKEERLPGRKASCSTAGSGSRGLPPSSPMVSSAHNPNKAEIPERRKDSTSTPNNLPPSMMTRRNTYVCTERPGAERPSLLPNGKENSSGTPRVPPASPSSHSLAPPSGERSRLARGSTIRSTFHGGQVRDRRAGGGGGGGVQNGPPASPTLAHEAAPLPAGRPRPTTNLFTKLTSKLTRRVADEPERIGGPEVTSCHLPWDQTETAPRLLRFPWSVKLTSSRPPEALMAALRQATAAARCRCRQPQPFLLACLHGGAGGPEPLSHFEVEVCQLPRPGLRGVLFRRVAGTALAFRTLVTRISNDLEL
# [13] = molecular target: T2, MAP/microtubule affinity-regulating kinase 4 (Homo sapiens); details: at 1 µM
# [14] = molecular target: Maternal embryonic leucine zipper kinase (Homo sapiens) (UniProt Q14680); details: at 0.1 µM
# [15] = molecular target: Maternal embryonic leucine zipper kinase (Homo sapiens) (UniProt Q14680); details: at 1 µM
# [16] = molecular target: MAP kinase-interacting serine/threonine-protein kinase 1 (Homo sapiens) (UniProt Q9BUB5); details: at 0.1 µM
# [17] = molecular target: MAP kinase-interacting serine/threonine-protein kinase 1 (Homo sapiens) (UniProt Q9BUB5); details: at 1 µM
# [18] = molecular target: MAP kinase-interacting serine/threonine-protein kinase 2 (Homo sapiens) (UniProt Q9HBH9); details: at 0.1 µM
# [19] = molecular target: MAP kinase-interacting serine/threonine-protein kinase 2 (Homo sapiens) (UniProt Q9HBH9); details: at 1 µM
# [20] = molecular target: Serine/threonine-protein kinase MARK2 (Homo sapiens) (UniProt Q7KZI7); details: at 0.1 µM;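 further: mean percent inhibition of PAR-1Balpha kinase activity, reported from the GSK PKIS screen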
# Serine/threonine-protein kinase MARK2 (Homo sapiens), sequence (Q7KZI7 whole entry): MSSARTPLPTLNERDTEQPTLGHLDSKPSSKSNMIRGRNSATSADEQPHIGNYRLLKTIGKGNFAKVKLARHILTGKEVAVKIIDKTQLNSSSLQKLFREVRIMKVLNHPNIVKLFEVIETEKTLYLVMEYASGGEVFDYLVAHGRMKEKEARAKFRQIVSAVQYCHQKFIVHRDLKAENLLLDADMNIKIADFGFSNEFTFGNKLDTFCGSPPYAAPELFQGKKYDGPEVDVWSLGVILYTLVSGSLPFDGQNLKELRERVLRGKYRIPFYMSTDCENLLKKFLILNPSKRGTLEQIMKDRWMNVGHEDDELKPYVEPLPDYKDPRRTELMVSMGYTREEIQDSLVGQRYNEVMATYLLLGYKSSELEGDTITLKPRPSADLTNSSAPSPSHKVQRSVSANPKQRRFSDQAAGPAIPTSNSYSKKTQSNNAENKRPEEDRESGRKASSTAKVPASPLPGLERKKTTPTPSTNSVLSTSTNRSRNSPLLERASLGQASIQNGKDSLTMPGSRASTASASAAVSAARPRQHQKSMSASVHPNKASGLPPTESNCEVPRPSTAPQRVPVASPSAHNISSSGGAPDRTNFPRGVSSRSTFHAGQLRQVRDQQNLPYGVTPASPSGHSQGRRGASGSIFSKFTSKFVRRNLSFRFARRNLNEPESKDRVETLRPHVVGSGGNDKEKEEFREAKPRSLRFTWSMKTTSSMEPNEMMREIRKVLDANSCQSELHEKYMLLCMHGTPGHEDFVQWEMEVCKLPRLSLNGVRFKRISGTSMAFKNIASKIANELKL
# Serine/threonine-protein kinase MARK1 (Homo sapiens), sequence (Q9P0L2 whole entry, looked up): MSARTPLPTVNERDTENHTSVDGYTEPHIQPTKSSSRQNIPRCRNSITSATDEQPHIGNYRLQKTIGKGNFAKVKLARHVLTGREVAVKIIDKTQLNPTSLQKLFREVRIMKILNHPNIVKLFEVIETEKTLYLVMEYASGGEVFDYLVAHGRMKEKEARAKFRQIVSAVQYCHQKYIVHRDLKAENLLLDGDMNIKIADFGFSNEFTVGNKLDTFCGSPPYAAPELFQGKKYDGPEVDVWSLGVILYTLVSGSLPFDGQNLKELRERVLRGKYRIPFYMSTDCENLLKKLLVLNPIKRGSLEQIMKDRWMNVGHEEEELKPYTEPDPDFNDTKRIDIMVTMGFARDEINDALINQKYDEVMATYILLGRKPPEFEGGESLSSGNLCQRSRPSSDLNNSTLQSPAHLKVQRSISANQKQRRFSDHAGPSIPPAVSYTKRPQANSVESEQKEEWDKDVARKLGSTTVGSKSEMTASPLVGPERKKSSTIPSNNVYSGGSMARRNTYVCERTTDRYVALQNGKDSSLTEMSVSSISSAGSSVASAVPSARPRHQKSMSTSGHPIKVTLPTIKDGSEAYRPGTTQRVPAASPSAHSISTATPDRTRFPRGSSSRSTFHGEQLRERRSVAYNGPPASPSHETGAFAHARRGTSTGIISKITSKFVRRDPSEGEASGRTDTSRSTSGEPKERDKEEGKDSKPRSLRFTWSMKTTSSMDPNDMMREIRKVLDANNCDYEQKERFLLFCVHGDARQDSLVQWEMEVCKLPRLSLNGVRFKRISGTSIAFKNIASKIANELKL
# MAP kinase-interacting serine/threonine-protein kinase 2 (Homo sapiens), sequence (Q9HBH9 whole entry, looked up): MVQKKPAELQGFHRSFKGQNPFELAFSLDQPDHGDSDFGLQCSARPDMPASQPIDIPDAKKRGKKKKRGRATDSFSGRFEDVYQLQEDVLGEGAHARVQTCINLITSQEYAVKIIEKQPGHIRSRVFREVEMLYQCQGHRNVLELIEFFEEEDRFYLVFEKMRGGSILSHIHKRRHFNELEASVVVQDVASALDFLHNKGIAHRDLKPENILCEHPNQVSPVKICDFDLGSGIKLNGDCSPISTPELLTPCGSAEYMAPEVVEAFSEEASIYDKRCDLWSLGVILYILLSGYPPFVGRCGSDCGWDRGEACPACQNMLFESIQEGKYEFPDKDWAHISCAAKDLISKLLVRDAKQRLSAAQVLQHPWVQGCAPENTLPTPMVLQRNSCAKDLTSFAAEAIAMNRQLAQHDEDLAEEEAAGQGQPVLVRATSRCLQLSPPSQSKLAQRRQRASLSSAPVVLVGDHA
# Death-associated protein kinase 1 (Homo sapiens), sequence (P53355 whole entry, looked up): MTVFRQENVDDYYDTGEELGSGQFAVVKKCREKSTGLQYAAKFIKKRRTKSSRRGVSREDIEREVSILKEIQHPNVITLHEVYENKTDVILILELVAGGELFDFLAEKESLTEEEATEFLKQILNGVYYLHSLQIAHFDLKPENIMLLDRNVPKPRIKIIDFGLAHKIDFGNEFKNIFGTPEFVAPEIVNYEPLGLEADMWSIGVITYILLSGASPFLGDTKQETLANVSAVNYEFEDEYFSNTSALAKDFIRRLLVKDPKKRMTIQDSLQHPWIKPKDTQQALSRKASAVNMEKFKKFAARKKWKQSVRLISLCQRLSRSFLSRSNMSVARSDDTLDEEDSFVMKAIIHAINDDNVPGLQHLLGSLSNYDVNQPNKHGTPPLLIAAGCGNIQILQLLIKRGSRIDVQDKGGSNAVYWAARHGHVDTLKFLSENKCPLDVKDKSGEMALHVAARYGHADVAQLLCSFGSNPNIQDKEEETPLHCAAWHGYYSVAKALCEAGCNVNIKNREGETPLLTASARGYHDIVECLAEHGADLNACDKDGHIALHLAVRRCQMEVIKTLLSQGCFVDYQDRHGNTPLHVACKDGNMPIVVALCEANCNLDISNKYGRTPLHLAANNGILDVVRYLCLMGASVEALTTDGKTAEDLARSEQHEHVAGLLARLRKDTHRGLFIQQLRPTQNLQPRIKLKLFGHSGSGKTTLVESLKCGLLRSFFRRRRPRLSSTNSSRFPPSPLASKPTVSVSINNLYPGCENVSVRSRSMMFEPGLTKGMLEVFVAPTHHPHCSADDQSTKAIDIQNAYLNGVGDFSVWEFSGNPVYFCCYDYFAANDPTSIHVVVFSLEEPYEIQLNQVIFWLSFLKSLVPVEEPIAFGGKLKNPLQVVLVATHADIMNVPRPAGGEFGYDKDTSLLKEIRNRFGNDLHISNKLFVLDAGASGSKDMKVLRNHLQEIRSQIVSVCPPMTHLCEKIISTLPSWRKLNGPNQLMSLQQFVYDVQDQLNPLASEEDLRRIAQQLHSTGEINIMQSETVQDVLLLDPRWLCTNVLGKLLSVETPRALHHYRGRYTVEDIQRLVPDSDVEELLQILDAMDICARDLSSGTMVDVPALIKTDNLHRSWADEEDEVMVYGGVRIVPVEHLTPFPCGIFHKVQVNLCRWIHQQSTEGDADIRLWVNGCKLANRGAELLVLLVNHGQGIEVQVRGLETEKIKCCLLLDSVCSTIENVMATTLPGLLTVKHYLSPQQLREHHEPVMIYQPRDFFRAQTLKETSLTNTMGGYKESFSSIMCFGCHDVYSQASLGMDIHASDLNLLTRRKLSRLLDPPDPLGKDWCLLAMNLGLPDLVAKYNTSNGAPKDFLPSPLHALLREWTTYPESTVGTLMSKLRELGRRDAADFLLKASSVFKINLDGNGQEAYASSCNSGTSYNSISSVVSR
# MAP kinase-interacting serine/threonine-protein kinase 1 (Homo sapiens), sequence (Q9BUB5 whole entry, looked up): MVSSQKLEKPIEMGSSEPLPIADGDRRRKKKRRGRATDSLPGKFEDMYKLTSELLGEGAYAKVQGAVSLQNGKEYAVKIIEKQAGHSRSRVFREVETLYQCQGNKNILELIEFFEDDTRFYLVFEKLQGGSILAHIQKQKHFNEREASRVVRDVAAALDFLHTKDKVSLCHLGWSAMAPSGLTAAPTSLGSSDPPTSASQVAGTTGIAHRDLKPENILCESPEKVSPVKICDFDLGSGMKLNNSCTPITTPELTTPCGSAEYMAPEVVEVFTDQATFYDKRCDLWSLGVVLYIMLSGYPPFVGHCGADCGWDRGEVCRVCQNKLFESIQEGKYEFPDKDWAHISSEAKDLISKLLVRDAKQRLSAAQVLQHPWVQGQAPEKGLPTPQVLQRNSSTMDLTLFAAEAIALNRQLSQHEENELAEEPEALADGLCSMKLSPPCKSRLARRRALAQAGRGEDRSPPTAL
# Maternal embryonic leucine zipper kinase (Homo sapiens), sequence (Q14680 whole entry, looked up): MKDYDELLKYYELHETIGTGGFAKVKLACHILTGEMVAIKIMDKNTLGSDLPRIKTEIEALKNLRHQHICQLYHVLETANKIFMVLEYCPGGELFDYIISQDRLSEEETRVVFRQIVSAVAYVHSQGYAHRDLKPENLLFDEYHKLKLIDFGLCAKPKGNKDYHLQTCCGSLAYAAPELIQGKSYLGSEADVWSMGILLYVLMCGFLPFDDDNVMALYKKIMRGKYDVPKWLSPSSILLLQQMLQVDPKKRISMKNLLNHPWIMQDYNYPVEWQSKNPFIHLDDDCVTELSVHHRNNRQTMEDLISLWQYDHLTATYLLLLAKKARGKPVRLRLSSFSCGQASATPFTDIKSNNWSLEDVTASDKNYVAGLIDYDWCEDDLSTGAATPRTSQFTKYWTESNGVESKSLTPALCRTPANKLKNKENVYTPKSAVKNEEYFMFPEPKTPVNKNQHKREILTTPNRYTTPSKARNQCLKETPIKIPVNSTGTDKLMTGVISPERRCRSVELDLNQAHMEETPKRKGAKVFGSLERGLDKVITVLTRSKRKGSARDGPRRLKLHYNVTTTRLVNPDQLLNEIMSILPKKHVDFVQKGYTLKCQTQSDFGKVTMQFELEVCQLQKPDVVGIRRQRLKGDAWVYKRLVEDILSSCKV
# MAP kinase-activated protein kinase 2 (Homo sapiens), sequence (P49137 whole entry, looked up): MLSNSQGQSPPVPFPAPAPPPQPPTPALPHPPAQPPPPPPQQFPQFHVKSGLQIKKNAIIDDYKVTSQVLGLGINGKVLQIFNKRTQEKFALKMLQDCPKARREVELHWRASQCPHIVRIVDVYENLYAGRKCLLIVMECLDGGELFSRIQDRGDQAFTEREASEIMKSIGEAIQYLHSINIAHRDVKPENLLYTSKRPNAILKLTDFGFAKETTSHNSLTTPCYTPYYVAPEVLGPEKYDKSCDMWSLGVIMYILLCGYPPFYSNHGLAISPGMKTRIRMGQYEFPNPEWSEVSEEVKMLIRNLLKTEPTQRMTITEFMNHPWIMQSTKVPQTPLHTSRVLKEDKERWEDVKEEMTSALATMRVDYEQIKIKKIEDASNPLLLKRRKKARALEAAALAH
smiles,measurement,setting,value
CC1(C)CC(n2cnc(-c3ccc(F)cc3)c2-c2ccnc(N)n2)CC(C)(C)N1,inhibition,[1],-7.03%
same,inhibition,[2],2.01%
same,inhibition,[3],-7.74%
same,inhibition,[4],-2.49%
same,inhibition,[5],-2.73%
same,inhibition,[6],21.4%
same,inhibition,[7],26.4%
same,inhibition,[8],1.88%
same,inhibition,[9],0.57%
same,inhibition,[10],1.34%
same,inhibition,[11],1.48%
same,inhibition,[12],1.1%
same,inhibition,[13],1.23%
same,inhibition,[14],2.12%
same,inhibition,[15],3.51%
same,inhibition,[16],1.11%
same,inhibition,[17],2.81%
same,inhibition,[18],0.35%
same,inhibition,[19],0.79%
same,inhibition,[20],0.16%
Cc1c2ccc(N(C)c3ccnc(Nc4cccc(S(N)(=O)=O)c4)n3)cc2nn1C,inhibition,[1],3.66%
same,inhibition,[2],-2.02%
same,inhibition,[3],-1.83%
same,inhibition,[4],2.01%
same,inhibition,[5],1.4%
same,inhibition,[6],3.68%
same,inhibition,[7],4.05%
same,inhibition,[8],4.13%
same,inhibition,[9],7.61%
same,inhibition,[10],5.31%
same,inhibition,[11],5.76%
same,inhibition,[12],2.63%
same,inhibition,[13],5.35%
same,inhibition,[14],3.62%
same,inhibition,[15],3.67%
same,inhibition,[16],1.23%
same,inhibition,[17],4.05%
same,inhibition,[18],-0.12%
same,inhibition,[19],3.7%
same,inhibition,[20],1.14%
Cc1ccc(-c2cc3c(NC(=O)C4CC4)ncnc3o2)cc1,inhibition,[1],4.66%
same,inhibition,[2],1.46%
same,inhibition,[3],0.28%
same,inhibition,[4],1.78%
same,inhibition,[5],1.3%
same,inhibition,[6],2.67%
same,inhibition,[7],2.29%
same,inhibition,[8],5.62%
same,inhibition,[9],5.21%
same,inhibition,[10],3.78%
same,inhibition,[11],7.2%
same,inhibition,[12],1.77%
same,inhibition,[13],3.33%
same,inhibition,[14],2.47%
same,inhibition,[15],4.56%
same,inhibition,[16],1.56%
same,inhibition,[17],6.36%
same,inhibition,[18],1.94%
same,inhibition,[19],5.77%
same,inhibition,[20],1.3%
Nc1nonc1-c1nc2cnccc2n1C1CC1,inhibition,[1],4% and -1.82%
same,inhibition,[2],1.88% and -0.85%
same,inhibition,[3],3.6% and -3.51%
same,inhibition,[4],1.36% and 1.4%
same,inhibition,[5],1.45% and 0.82%
same,inhibition,[6],5.15% and 2.54%
same,inhibition,[7],6.05% and 1.43%
same,inhibition,[8],6.69% and 4.73%
same,inhibition,[9],23.2% and 20.6%
same,inhibition,[10],7.63% and 5.91%
same,inhibition,[11],22.6% and 19%
same,inhibition,[12],3.74% and 2.4%
same,inhibition,[13],11% and 8.22%
same,inhibition,[14],10.2% and 12.6%
same,inhibition,[15],66.9% and 71.4%
same,inhibition,[16],3.95% and 1.61%
same,inhibition,[17],9.32% and 10.2%
same,inhibition,[18],4.37% and 1.55%
same,inhibition,[19],18.2% and 15.1%
same,inhibition,[20],3.55% and -0.71%
c1cnn2ncc(-c3ccnc(NCCCN4CCOCC4)n3)c2c1,inhibition,[1],-0.07%
same,inhibition,[2],1.46%
same,inhibition,[3],1.43%
same,inhibition,[4],1.81%
same,inhibition,[5],2.19%
same,inhibition,[6],4.59%
same,inhibition,[7],4.86%
same,inhibition,[8],1.78%
same,inhibition,[9],5.05%
same,inhibition,[10],2.58%
same,inhibition,[11],-0.34%
same,inhibition,[12],1.05%
same,inhibition,[13],2.05%
same,inhibition,[14],4.35%
same,inhibition,[15],11.9%
same,inhibition,[16],4.1%
same,inhibition,[17],10.9%
same,inhibition,[18],1.64%
same,inhibition,[19],7.83%
same,inhibition,[20],-1.43%
